Compound activity (PubChem BioAssay)
B2AR arrestin ag: qHTS assay of beta-arrestin-biased ligands of beta2-adrenergic receptor: NCGC Sytravon Library Screen; Beta-2 adrenergic receptor (Homo sapiens), P07550; Potency, µM (series often up to 46.1 µM), actives largely listed as activators; HTLA Tango cells, beta-arrestin recruitment, luciferase luminescence, 18 h; 44,000 tested, under 10 active
Target sequence (P07550 whole entry, looked up): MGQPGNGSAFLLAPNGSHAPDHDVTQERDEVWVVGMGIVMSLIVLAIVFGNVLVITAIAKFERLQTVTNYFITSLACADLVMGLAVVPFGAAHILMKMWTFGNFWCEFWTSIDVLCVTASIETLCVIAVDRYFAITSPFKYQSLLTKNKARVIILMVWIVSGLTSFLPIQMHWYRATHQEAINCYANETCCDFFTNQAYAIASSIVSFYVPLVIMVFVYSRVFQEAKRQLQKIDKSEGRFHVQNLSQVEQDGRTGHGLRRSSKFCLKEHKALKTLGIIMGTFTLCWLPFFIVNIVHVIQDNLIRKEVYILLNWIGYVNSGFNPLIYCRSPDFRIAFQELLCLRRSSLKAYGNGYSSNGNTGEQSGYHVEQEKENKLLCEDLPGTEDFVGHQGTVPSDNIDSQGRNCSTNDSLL
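Receptor–beta-arrestin recruitment read by tTA-responsive luciferase: compound titrations (up to 46 µM) incubated 18 h with Tango cells, then luminescent substrate 15 min at room temperature. Concentration-response fits classified by r2, efficacy and activity.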
FH mod: Identification of activators of human fumarate hydratase by quantitative high-throughput screening | Fumarate hydratase, mitochondrial (Homo sapiens), P07954 | FH coupled MDH/diaphorase resazurin fluorescence, 15 min | Potency, µM (top dose mostly 79.9 µM), hits mostly inhibitors | actives 0.22% (n = 54,000) | AID 1347055, 2019; note: the screen sought activators but most active calls are inhibition curves; nearly all actives have a fitted effect of over 45% in size
PTAP-TSG101 blk: qHTS Validation Assay for Inhibitors of HIV-1 Budding by Blocking the Interaction of PTAP/TSG101: Sytravon Library Screen. Fluorescence polarization, FITC-PTAP peptide/Tsg101, 20 min. Tumor susceptibility gene 101 protein (Homo sapiens), Q99816. Potency, µM (highest dose often 115 µM), hits mostly inhibitors. AID 1347069, 2019. 44,000 tested, under 10 active
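qHTS FP binding, 20 min r.t.: 10 uM Tsg101 domain + 50 nM FITC-PTAP peptide, pH 7.5 HEPES buffer with TCEP and EDTA.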
NTMT1 inhibitor: Primary qHTS for Inhibitors of N-terminal methyltransferase 1 (NTMT1): MTaseGlo Assay | N-terminal Xaa-Pro-Lys N-methyltransferase 1 (Homo sapiens), Q9BV86 | NTMT1 MTase-Glo SAH luminescence, purified enzyme | Potency, µM (titrated, usually from 114 µM), hits mostly inhibitors | actives 2.5% (n = 59,000); note: nearly all actives have a fitted effect of over 65% in size
GALK inhibitor: qHTS Assay for Inhibitors of Human Galactokinase (GALK): NCGC Sytravon Library Screen; P51570; recombinant GALK, Kinase-Glo ATP luminescence, 1 h; Potency, µM (series often up to 57.5 µM), usual class: inhibitors; 44,000 tested, under 10 active; AID 1347072, 2019
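Human GALK (5 nM) was incubated with 35 uM ATP and 100 uM galactose in 20 mM HEPES pH 8.0 with MgCl2, NaCl, DTT and BSA for 1 h at room temperature. Remaining ATP was measured by Kinase-Glo Plus luminescence.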
GPR32 ag: qHTS for Agonists of Human Resolvin D1 Receptor DRV1 | Probable G-protein coupled receptor 32 (Homo sapiens), O75388 | CHO-K1 GPR32 beta-arrestin PathHunter luminescence, 90 min; zero percent set by DMSO-only wells | activation, % at 76.9 µM | actives 2.5% (n = 48,000) | AID 1346428, 2018;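 active = activation of at least 60% and not above a set upper limit, about 1 call in 100 departs from these limits; inconclusive = activation of 40% to 60%, or above that upper limit; inactive = activation under 40%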
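Cells are plated overnight, treated with compounds in DMSO for 90 minutes at 37 °C, and developed with PathHunter detection reagent for 1 hour before luminescence is read; signal reflects beta-arrestin binding to GPR32 in engineered CHO-K1 cells.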
Hits are given with their value; - = inactive; ? = inconclusive; . = no result shown; ! = a repeat was not active. Compounds with a hit are over-represented: about 3.7% of the library has one in this group of screens. Unless noted, calls come from the whole dose curve; as a rule, active = well fitted curve in the direction sought with a large enough effect; inconclusive = small, poorly fitted or top-dose-only effect, or another doubt; inactive = no such curve, though single readings can be large; an effect the other way counts as inactive or inconclusive.

SMILES	B2AR arrestin ag	FH mod	PTAP-TSG101 blk	NTMT1 inhibitor	GALK inhibitor	GPR32 ag
COc1ccc(-c2noc(CSc3nc(N)cc(=O)[nH]3)n2)cc1	-	-	-	-	-	98.3
O=c1c(O)c(-c2cc(O)c(O)c(O)c2)oc2cc(O)cc(O)c12	.	-	.	28.2µM!	.	-
CCCCC(CC)CN=C(N)NC(N)=NCCCCCCN=C(N)NC(N)=NCC(CC)CCCC (centres undefined)	.	-	.	3.2µM	.	-
CCS(=O)(=O)c1cccc(C(=O)Nc2ccc(-c3nc4ccccc4s3)c(O)c2)c1	-	-	-	?	-	61
Cc1cc(N(C)S(=O)(=O)c2ccc(NC(=O)Cc3ccc(Cl)c(Cl)c3)cc2)no1	.	.	.	-	.	.
CC(=O)Nc1c(C)nn(-c2ccccc2)c1N1CCC(C(=O)Nc2cccc(C(F)(F)F)c2)CC1	-	-	-	-	-	-
O=c1[nH]nc(Sc2ncc([N+](=O)[O-])s2)n1-c1ccc2c(c1)OCCO2	.	-	.	4.29µM!	.	.
Cc1ccc(S(=O)(=O)Nc2cnccc2C(=O)Nc2ccccc2)cc1	.	.	.	-	.	.
O=S(=O)(NCc1ccc(F)cc1)c1ccc2[nH]c3c(c2c1)CCCC3	-	?	-	?	-	118.3
Cc1cc(C)c(S(=O)(=O)N(CCc2cccc(Br)c2)Cc2ccc(-c3cccc(S(C)(=O)=O)c3)cc2)c(C)c1	.	.	.	-	.	.
Cc1cc(C)c(NC(=O)Cn2c(=O)n(Cc3ccc(C(=O)NCc4ccco4)cc3)c(=O)c3sccc32)c(C)c1	-	-	-	50µM	-	-
CC(C)(O)C(=O)N1CCN(c2ccc(C(F)(F)F)c(C3=C(c4c[nH]c5ccccc45)C(=O)NC3=O)c2)CC1	.	-	.	11.2µM	.	.
Cc1cc(C)c(Nc2nn3c(=O)c4cc5c(cc4nc3s2)OCO5)c(C)c1	-	-	-	45µM	-	-
Cc1cc(C)cc(NC(=O)C2CC(=O)N(c3ccccc3)C2)c1 (centres undefined)	-	-	-	-	-	118
CC(C)(C)CC(C)(C)c1ccc(OCCOCC[N+](C)(C)Cc2ccccc2)cc1	.	-	.	?	.	?
Ic1ccc(N2CCN(Cc3c[nH]c4ncccc34)CC2)cc1	.	.	.	.	.	76
COc1cccc(C(=O)Nc2ccc(-n3nncc3-c3ccccc3)cc2)c1OC	-	-	-	56.2µM	-	-
N#Cc1c(-c2ccc(Cl)c([N+](=O)[O-])c2)no[n+]1[O-]	.	.	.	-	.	.
CC(=O)Nc1cccc2c1c(Sc1ccc(Cl)cc1)c(C)n2CC(=O)O	.	-	.	-	.	.
Cc1ccc(Nc2nn3c(=O)c4cc5c(cc4nc3s2)OCO5)cc1Cl	-	-	-	-	-	-
Cc1ccc(NC(=O)Cn2c(=O)oc3cc(S(=O)(=O)NCc4ccccc4)ccc32)cc1	-	-	-	-	-	81.0
Cc1ccc(CNS(=O)(=O)c2cc3c(cc2Cl)NC(=O)CO3)o1	-	-	-	89.1µM	?	-
CN(C)CCCN1c2ccccc2Sc2ccc(Cl)cc21	.	?	.	?	.	63.0!
COc1ccccc1CNC(=O)Cn1c(=O)oc2cc(S(=O)(=O)N3CCC(C)CC3)ccc21	-	-	-	-	-	77.5
O=C(O[C@@H]1O[C@H](CO)[C@@H](O)[C@H](O)[C@H]1O)c1c(O)cc(O)cc1/C=C/c1ccccc1	.	-	.	-	.	.
O=S(=O)(Nc1ccc(-c2ccccc2)cc1)c1ccc(NCc2cccc(Cl)c2O)cc1	.	.	.	-	.	.
O=C(Nc1nc(-c2ccccc2)cs1)c1ccccc1S(=O)(=O)Nc1nccs1	.	.	.	-	.	.
